TEAD-YAP block – TEAD-YAP interaction inhibition. HEK-TIYL cells, TEAD-Gal4/YAP UAS-luciferase luminescence. inhibition, % at 9.12 µM. hit rate 1.4% among 640,000. AID 1259422; in the data active = inhibition above about 32%
FBW7 activator – activators of human E3 ligase FBW7 | normalized activity (activation), % at 26.1 µM | hit rate 0.13% among 650,000 | Q969H0 | AlphaScreen FBW7–phospho-cyclin E peptide binding, activator screen | AID 1259310; in the data active = normalized activity above about 1.9%;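 also: purified mutant Fbw7 with reduced substrate affinity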
GPR151 ag – human GPR151 activation. AID 1508602. hit rate 1% among 650,000. activation, % at 11.2 µM. Q8TDV0. PathHunter beta-arrestin GPR151 cells, luminescence; in the data active = activation above about 4.9%
MITF primary – blocks human microphthalmia-associated transcription factor; O75030; AlphaScreen MITF homodimerization, bead proximity signal; inhibition, % at 2.6 µM; hit rate 0.91% among 650,000; in the data active = inhibition above about 50%
Large screens that a line does not name were inactive. Shown are actives, neighbours in structure and some others; about 3.4% of the full set was active somewhere.

O=C(Nc1c2c(nn1-c1ccc(Cl)cc1)CS(=O)(=O)C2)c1ccc(Cl)cc1	none
COc1cccc(-n2c(SCC(=O)Nc3ccc(C(C)C)cc3)nc3n[nH]c(C)c3c2=N)c1	TEAD-YAP block 37
CCc1ccc(CN2CCN(C3CCCC3)CC2)cc1	none
COc1ccc(C2=N/C(=C\c3coc4ccccc4c3=O)C(=O)O2)cc1OC	none
CN(C)c1ccc(C(=O)N2N=C(C(F)F)CC2(O)C(F)F)cc1 (configuration not stated)	none
Clc1ccc2nc(C3CCN(Cc4nnnn4C4CCCC4)CC3)[nH]c2c1	TEAD-YAP block 37
Nc1ccc(O)c2c1C(=O)c1c(cccc1[N+](=O)[O-])C2=O	MITF primary 88
CCN(CC)C(=O)C(=O)Nc1ccc(C)c(C)c1	none
O=C(O[C@@H]1Cc2c(O)cc(O)cc2O[C@@H]1c1cc(=O)c(O)c2c(O)c(O)cc([C@H]3Oc4cc(O)cc(O)c4C[C@H]3O)c2c1)c1cc(O)c(O)c(O)c1	MITF primary 106
COc1cc(/C=N/NC(=O)CCC(=O)N/N=C/c2ccc(O)c(OC)c2)ccc1O	none
CCCOc1ccc(S(=O)(=O)NCc2ccncc2)c2ccccc12	TEAD-YAP block 32
C=CCc1cc(OC)ccc1OCCNCCN	none
O=C1C(C=Nc2cccc(C(F)(F)F)c2)=C(O)c2ccccc21	TEAD-YAP block 70.1
CC(C)c1ccc(Nc2nc(CC(=O)O)cs2)cc1	none
CCCOc1cccc(-c2nc3c([nH]2)c(=O)n(C)c(=O)n3C)c1	none
CC(C)[C@@H](CO)Nc1ccc2ncc(-c3cccc4ccccc34)n2n1	none
CC1CCCN(c2ccc3nc4ccccc4c(=O)n3n2)C1 (configuration not stated)	TEAD-YAP block 71.4
Cc1ccccc1-n1[nH]c(C)c(/C=N/NC(=O)C(=O)N/N=C/c2c(C)[nH]n(-c3ccccc3C)c2=O)c1=O	MITF primary 52
CCN(CC)Cc1c(C(=O)N/N=C/c2ccc(O)c([N+](=O)[O-])c2)nnn1-c1nonc1N	MITF primary 75
O=C(Nc1cccc(Cl)c1N1CCN(CCc2ccccc2)CC1)c1ccc(Br)o1	GPR151 ag 22.8
COC(=O)CNS(=O)(=O)Nc1ccc(-c2nc3ccc(C)cc3s2)cc1	TEAD-YAP block 67
O=C(CCl)Nc1ccc(Cl)c([N+](=O)[O-])c1	TEAD-YAP block 73.9
CC1=C(C(=O)N2CCCC(N3CCOCC3)C2)OCCO1 (configuration not stated)	none
COc1ccc(CNc2ccnc3c(-c4cncnc4)cnn23)cc1	TEAD-YAP block 44
Nc1cc(N=Cc2c(O)[nH]c(=S)[nH]c2=O)ccc1O	MITF primary 92
O=C(Nc1ccccc1Br)c1cc([N+](=O)[O-])ccc1N1CCOCC1	TEAD-YAP block 49.6
O=C(COc1ccccc1)Nc1ccc2nn(-c3ccccc3)nc2c1	none
COc1ccc(CCC(=O)Nc2ccc(/C(N)=N/O)cc2)cc1	none
CC(=O)c1c2c(n3cc4ccccc4cc13)C(=O)c1ccccc1C2=O	none
COc1ccc(-c2cc3ccc(O)cc3oc2=O)cc1	TEAD-YAP block 70
NC(=O)c1cccc(-c2ccnc(Nc3ccc(N4CCOCC4)cc3)n2)c1	none
CCCCCC(=O)NC(N1CCOCC1)C(Cl)(Cl)Cl (configuration not stated)	none
Cc1ncc([N+](=O)[O-])n1Cc1ccc(F)cc1	none
COCCCNC(=O)C1CCN(S(=O)(=O)c2ccc(Br)cc2)CC1	none
NNC(=O)c1c(N)n(-c2ccc3ccccc3c2)c2nc3ccccc3nc12	TEAD-YAP block 47
NS(=O)(=O)c1ccc(N2C(=O)C3CC=C(Cl)CC3C2=O)cc1 (configuration not stated)	none
COc1cccc(NC(=O)CSc2nc3c(sc(=S)n3-c3ccc(C)cc3C)c(=O)n2-c2ccccc2OC)c1	none
CN(C)c1ccc(C(=O)c2ccc(N(C)C)c3ccccc23)cc1	TEAD-YAP block 49.9
Cn1c(-c2ccc(Br)cc2)cnc1NCc1ccc(C#N)cc1	none
O=C1NC(=O)N(Cc2ccco2)C(=O)/C1=C\c1ccc(-c2ccc([N+](=O)[O-])cc2)o1	MITF primary 74.6
O=C(COc1ccc(Cl)cc1Cl)Nc1ccc(O)cc1	TEAD-YAP block 32
c1ccc(Nc2nc(Nc3ccc(N4CCOCC4)cc3)c3ncn(-c4ccsc4)c3n2)nc1	TEAD-YAP block 37
Cc1ccc(C(=O)Nc2ccc3nc(C)sc3c2)cc1	none
O=S(=O)(c1cccc2cccnc12)N1CCC(c2nc(-c3ccncc3)no2)CC1	none
Cc1cc(C)c(C(=O)c2ccc(C(N)=O)cc2)c(C)c1	none
CCc1nc2sc(C(c3ccc(OC)c(OC)c3)N3CCCCC3)c(O)n2n1 (configuration not stated)	none
CCCOc1ccc(C(=O)NC(=S)Nc2ccccn2)cc1	TEAD-YAP block 50.8
O=c1[nH]c2ccc(S(=O)(=O)NCCCO)cc2[nH]1	FBW7 activator 1.9
CCc1ccc(CCC(=O)Nc2ncc(Cc3ccccc3F)s2)o1	none
CCC(=O)NC(c1ccco1)c1ccc2cccnc2c1O (configuration not stated)	MITF primary 69.9

Screening data: PubChem BioAssay, The Scripps Research Institute Molecular Screening Center
